Assay outcomes: PubChem BioAssay, National Center for Advancing Translational Sciences (NCATS)
Only some compounds are listed: those with a hit (about 10% of all), similar ones and a draw of the others.
ALOX12 inhib: 12-hLO (ALOX12) enzyme inhibition | P18054 | purified 12-hLO, xylenol orange hydroperoxide absorbance | Potency, µM (doses to about 57.1 µM), inactives show at the top dose activity change, negative = inhibition, hits mostly inhibitors | actives 0.12% (n = 150,000) | AID 1452; note: potency is the fitted concentration of half-maximal effect; nearly all actives have a fitted effect of over 55% in size
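Hydroperoxide output read as Fe(III)-xylenol orange absorbance, 573-to-405 nm ratio, after 30 min reaction with 40 uM arachidonic acid. Enzyme: 150 nM purified human 12hLO, 15 min compound preincubation; 25 mM Hepes pH 7.0, room temperature.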
GLA spleen mod: inhibits or activates alpha-galactosidase in human spleen homogenate | actives 0.008% (n = 240,000) | Potency, µM (titrated, usually from 80 µM), without a hit: at the highest dose activity change, negative = inhibition, usual class: inhibitors | human spleen homogenate, 4MU-alpha-Gal fluorescence, 40 min | P06280;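 note: potency is the fitted concentration of half-maximal effect; 0% = enzyme with vehicle and -100% = no enzyme basal signal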
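qHTS titration in buffer at pH 5.0. Alpha-galactosidase activity in spleen homogenate was measured via 4-methylumbelliferone release from 1 mM fluorogenic substrate after 40 min at 37C and a pH 10 stop. AC50 came from Hill fits of control-normalized data.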
PNC assembly inh: perinucleolar compartment assembly inhibition. PC3M PTB-GFP, PNC prevalence imaging, 16 h; stronger effect = lower value. activity change (PNC), negative = inhibition, % at 10 µM. actives 3.1% (n = 140,000);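 active = readout at or below -70, meaning at least 70% loss of cells showing the perinucleolar compartment, a nuclear body marking cancer cells; inconclusive = readout between -30 and a set limit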;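 note: plate controls were DMSO wells for no effect and camptothecin positive control wells for full effect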
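Read-out is percentage of cells bearing a perinucleolar compartment, from automated 20x imaging of fixed, Hoechst-stained PC3M PTB-GFP cells. Cells were seeded 4 h, then exposed 16 h to compound (23 nl of library stock) in duplicate plates.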
GLA inh pH 4.5: blocks human alpha-galactosidase A at pH 4.5; AID 1467; 230,000 tested, under 10 active; P06280; activity change, negative = inhibition, % at 105 µM; purified enzyme, 4-MU-alpha-Gal fluorescence, pH 4.5;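 note: 0% = full activity with enzyme and -100% = basal without enzyme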
HPGD block: HPGD (human) dehydrogenase inhibition | purified HPGD, NADH fluorescence kinetic, PGE2 substrate | Potency, µM, without a hit: at the top dose activity change, negative = inhibition, hits mostly inhibitors | actives 4.3% (n = 150,000) | AID 894; active = well fitted inhibition curve with a large enough effect, not every such curve was filed as active; inconclusive = small, poorly fitted or top-dose-only effect, or another doubt; inactive = no such curve, though single readings can be large or run the other way; note: potency is the fitted concentration of half-maximal effect
Target sequence (P15428 whole entry, looked up): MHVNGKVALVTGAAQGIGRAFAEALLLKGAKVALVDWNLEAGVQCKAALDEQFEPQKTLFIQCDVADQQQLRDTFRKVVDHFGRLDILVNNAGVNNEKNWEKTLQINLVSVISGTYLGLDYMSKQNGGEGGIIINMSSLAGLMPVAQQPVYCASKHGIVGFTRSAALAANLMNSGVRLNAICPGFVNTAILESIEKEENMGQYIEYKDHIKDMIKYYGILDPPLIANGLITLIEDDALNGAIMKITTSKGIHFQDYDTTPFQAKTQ
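NADH formation kinetics: reaction with 30 uM PGE2 and 1 mM NAD+ (final), 20 nM enzyme, Tris-HCl pH 8 with Tween 20, after 15 min compound preincubation at room temperature. Fluorescence change, last versus first of five reads.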
ALDH1A1 inh: blocks purified human ALDH1A1 activity; Purified ALDH1A1, NADH fluorescence, propionaldehyde substrate; Potency, µM (highest dose often 75.3 µM), for the others: at the top dose activity, negative = inhibition, actives largely listed as inhibitors; actives 7.3% (n = 220,000); AID 1030; active = well fitted inhibition curve with a large enough effect, not every such curve was filed as active; inconclusive = small, poorly fitted or top-dose-only effect, or another doubt; inactive = no such curve, though single readings can be large or run the other way;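 note: potency is the fitted concentration of half-maximal effect; plate controls were no enzyme wells and a reference inhibitor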
Target sequence (P00352 whole entry, looked up): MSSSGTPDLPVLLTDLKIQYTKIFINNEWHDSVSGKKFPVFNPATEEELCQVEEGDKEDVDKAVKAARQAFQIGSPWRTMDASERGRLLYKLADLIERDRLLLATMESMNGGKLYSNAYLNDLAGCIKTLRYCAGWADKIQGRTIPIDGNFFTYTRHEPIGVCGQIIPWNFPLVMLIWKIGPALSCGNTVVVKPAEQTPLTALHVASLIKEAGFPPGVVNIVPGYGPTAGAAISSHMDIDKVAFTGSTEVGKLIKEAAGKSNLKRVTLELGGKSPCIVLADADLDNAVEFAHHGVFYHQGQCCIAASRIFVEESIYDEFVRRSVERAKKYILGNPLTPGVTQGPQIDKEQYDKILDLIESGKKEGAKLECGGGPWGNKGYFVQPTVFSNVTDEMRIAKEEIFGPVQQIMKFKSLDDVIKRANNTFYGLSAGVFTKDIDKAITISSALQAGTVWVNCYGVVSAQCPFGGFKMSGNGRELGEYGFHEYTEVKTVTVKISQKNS
* = called active by the depositor; u = inconclusive; x = no result given; [ ] = dose if it differs, or a comment. Unless noted, calls come from the whole dose curve; as a rule, active = well fitted curve in the direction sought with a large enough effect; inconclusive = small, poorly fitted or top-dose-only effect, or another doubt; inactive = no such curve, though single readings can be large; an effect the other way counts as inactive or inconclusive. Unless noted, % is set by controls: 0 for no effect and ±100 for the full control effect.

SMILES | ALOX12 inhib | GLA spleen mod | PNC assembly inh | GLA inh pH 4.5 | HPGD block | ALDH1A1 inh
CCOc1cc(C=C2C(=O)NC(=O)NC2=O)ccc1OCC(=O)N1CCOCC1 | -2.6% | -0.5% | -12.8 | -5.3 | -17.6% | 35.5µM*
O=C1NC(=O)N(Cc2ccc(F)cc2)C(=O)/C1=C\c1ccoc1 | x | -5.0% | x | 2.2 | x | -6.0%
COc1ccc(C(C#N)N2CCOCC2)cc1 (configuration not stated) | -0.2% | 1.9% | 27.5 | -4.4 | 3.2% | 35.5µM*
Nc1ncnc2c1ncn2[C@@H]1O[C@@H](COP(=O)(O)CP(=O)(O)OP(=O)(O)O)[C@H](O)[C@@H]1O | -3.2% | x | x | x | x | x
O=C(Cc1ccccc1)N1CCN(CC2CC=CCC2)CC1 (configuration not stated) | -5.2% | 0.6% | 3.5 | -9.2 | -7.8% | 12.6µM*
O=C(O)C[C@H]1NCc2cc3ccccc3nc21 | 4.0%[11.4 µM] | x | x | x | -2.6% | 7.7%[13.5 µM]
O=C1NC(=O)N(CCc2ccc(F)cc2)C(=O)/C1=C\C=C\c1ccccc1 | x | 9.6% | x | -0.6 | x | 1.58µM*
CC(C)=CCCN1CCC(NC(=O)C(O)(c2ccccc2)C2CCCC2)CC1 (configuration not stated) | x | -9.8% | x | x | x | x
C=C1CCC(O)C/C1=C\C=C1/CCCC2(C)C1CCC2C(C)CCCC(C)C (configuration not stated) | -14.7% | 12.6% | x | -14.1 | -5.4% | u
O=C1NC(=O)N(c2ccc(Cl)cc2)C(=O)/C1=C\c1ccc(Sc2nc3ccccc3[nH]2)o1 | -28.4% | -2.3% | 18.0 | -1.3 | 10µM* | u
COc1ccc(C=O)cc1 | -3.7% | 5.0% | x | x | 6.2% | 7.94µM*
CCOP(=S)(OCC)Oc1ccc([N+](=O)[O-])cc1 | -1.3% | 6.6% | x | x | -12.2% | 15.8µM*
CCC(C)N1C(=O)/C(=C\c2cc3c4c(c2)CCCN4CCC3)C(=O)NC1=S (configuration not stated) | -14.1% | 21.3% | 10.7 | -5.4 | 22.4µM* | 0.316µM*
CN(C(=O)Cc1ccc(Cl)c(Cl)c1)C(CN1CCCC1)c1cccc(N=C=S)c1 (configuration not stated) | x | -1.1% | x | x | x | u
CN1C(=O)C(=Cc2ccc(OCCN(C)c3ccccn3)cc2)C(=O)N(C)C1=O | x | 3.5% | x | 14.1 | x | 7.94µM*
O=c1[nH]cnc2[nH]cc(CN3CCCCC3)c12 | 7.6%[11.4 µM] | x | x | x | -0.1% | 4.3%[13.5 µM]
COc1ccc(C=O)cc1OC | -5.7% | -7.8% | x | x | -14.4% | 11.2µM*
CC(C)(C)c1[nH]nc2c1C(c1ccoc1)C(C#N)=C(N)O2 (configuration not stated) | 3.6% | -3.1% | -21.8 | -2.2 | -16.7% | 15.8µM*
O=C1NC(=O)C(=Cc2ccc(Sc3ccccc3)o2)C(=O)N1 | x | -3.6% | x | 5.7 | x | x
O=[As](O)(O)c1ccc(Cc2ccc([As](=O)(O)O)cc2)cc1 | -24.0%[11.4 µM] | x | x | x | 3.55µM* | 2.24µM*
C[C@@H]1C[C@@H]2[C@H]([C@H]3C=C(COC(=O)c4ccccc4)[C@@H](O)[C@]4(O)[C@@H](O)C(OC(=O)c5ccccc5)=C[C@@]14C3=O)C2(C)C | x | 3.2% | x | x | x | x
CC(C)(Cl)Cl | -1.2% | 6.6% | x | x | -0.1% | 3.1%
C=CCN1C(=O)NC(=O)/C(=C/C=C/c2ccccc2)C1=O | x | 2.2% | x | 9.9 | x | 14.1µM*
C/C=C/c1ccc(OC)cc1 | x | -6.9% | x | -3.5 | -8.7% | u
CCC(C)N1C(=O)/C(=C\c2cnc(N(C)C)nc2)C(=O)NC1=S (configuration not stated) | x | 0.6% | x | -0.1 | x | -9.0%
SMILES | ALOX12 inhib | GLA spleen mod | PNC assembly inh | GLA inh pH 4.5 | HPGD block | ALDH1A1 inh
O=C1NC(=O)C(=Cc2ccc(N3CCOCC3)cc2)C(=O)N1 | x | -5.5% | x | -5.9 | x | u
ClC(Cl)Br | -1.5% | 2.9% | x | x | -6.1% | 3.2%
COc1cc(/C=C2/C(=O)N(c3ccccc3)N=C2C)ccc1OS(=O)(=O)c1ccccc1 | -1.3% | 1.1% | u | -5.5 | 20µM* | u
O=C(Cc1ccccc1)N1CCN(CC2CC3C=CC2C3)CC1 (configuration not stated) | -3.2% | -4.2% | -8.6 | 3.9 | -6.2% | -14.6%
CCN(CC)c1ccc(NC(=O)c2cccc(C)c2)cc1S(=O)(=O)Nc1ccccc1OC | 0.1% | 0.4% | u | 0.8 | 12.6µM* | 14.1µM*
ClCCCCl | -2.3% | -16.3% | x | x | -4.5% | 17.0%
C[C@]12CC[C@@H]3[C@H](CCC4=CC(=O)CC[C@]43C)[C@]1(O)CC[C@@]2(O)C(=O)CO | 2.3%[11.4 µM] | x | x | x | -6.7% | 7.5%[13.5 µM]
COC(=O)CSc1n[nH]c(=S)s1 | -2.0% | 0.4% | 17.2 | 1.6 | 39.8µM* | 11.2µM*
Cc1cc(O)c2c(c1)C(=O)c1cc(O)cc(O)c1C2=O | -4.7% | -7.2% | x | -0.5 | -28.6% | 22.4µM*
CCOc1cc(C=C2C(=O)NC(=O)NC2=O)ccc1OS(=O)(=O)c1ccccc1 | -8.4% | 9.4% | 72.0 | 2.4 | 12.6µM* | u
C[n+]1c(/C=C\c2ccc(O)c3ncccc23)[se]c2ccccc21 | -19.9%[11.4 µM] | x | x | x | -11.2% | -7.4%[13.5 µM]
CN1C(=O)C(=Cc2sc(=O)n(-c3ccccc3)c2N(C)C)C(=O)N(C)C1=O | x | -1.0% | x | -2.5 | x | x
CN(C)c1ccc(/C=C/C=C2/C(=O)NC(=O)N(c3ccccc3)C2=O)cc1 | x | 2.8% | x | 5.9 | x | u
Cc1cnn(-c2cc(Oc3ccccc3)ncn2)c1 | -4.2% | 3.9% | -26.4 | -6.9 | x | 22.4µM*
CCC(C)N1C(=O)/C(=C\c2ccc(N3CCCCCC3)cc2)C(=O)NC1=S (configuration not stated) | -7.7% | 7.7% | -11.6 | 2.5 | 20µM* | 0.126µM*
Nc1ccc([As](=O)(O)O)cc1 | -2.0% | 12.7% | -15.4 | x | 1.5% | 5.3%
O=c1c2ccccc2nc(CNCc2ccco2)n1-c1ccc(F)cc1 | 0.7% | 4.3% | -82.8* | -0.4 | -5.3% | 0.2%
Cc1cc(NC(=O)CCl)no1 | x | 2.0% | x | -3.5 | x | 12.6µM*
CN1/C(=C\C=C\C2=[N+](C)c3ccc4ccccc4c3C2(C)C)C(C)(C)c2ccccc21 | 0.8% | 1.7% | 0.5 | 4.6 | -1.6% | 20µM*
ClCC(Cl)CCl | -3.6% | -5.2% | x | x | -5.4% | 14.1%
CCCOc1ccc(N2C(=O)CC(N3CC=C(c4ccccc4)CC3)C2=O)cc1 (configuration not stated) | x | -2.4% | x | 2.4 | x | 10µM*
Cc1cc(NC(=O)COC(=O)c2c(C)nn(Cc3ccccc3Cl)c2Cl)no1 | -0.2% | 4.5% | 36.7 | 4.7 | -4.7% | 11.4%
CC(C)C(C)/C=C/C(C)C1CCC2C3=CC=C4CC(O)CCC4(C)C3CCC21C (configuration not stated) | -1.1% | -0.7% | x | -3.9 | -10.9% | u
